Screens from PubChem BioAssay.
Shown are actives, neighbours in structure and some others; about 4.6% of the full set was active somewhere.
USP7 block: human USP7 deubiquitinase inhibition. Q93009. purified USP7, Ub-rhodamine cleavage fluorescence. inhibition, % at 20 µM. 47,000 compounds, 0.3% hits
UCHL1 block: blocks human UCHL1 ubiquitin-rhodamine cleavage. P09936. purified UCHL1, Ub-rhodamine cleavage fluorescence. inhibition, % at 20 µM. 47,000 compounds, 0.2% hits. AID 1645859
USP8 block: human USP8 deubiquitinase inhibition; purified USP8, Ub-rhodamine cleavage fluorescence, 30 min; 47,000 compounds, 4.2% hits; P40818; inhibition, % at 20 µM
Target sequence (P40818 whole entry, looked up): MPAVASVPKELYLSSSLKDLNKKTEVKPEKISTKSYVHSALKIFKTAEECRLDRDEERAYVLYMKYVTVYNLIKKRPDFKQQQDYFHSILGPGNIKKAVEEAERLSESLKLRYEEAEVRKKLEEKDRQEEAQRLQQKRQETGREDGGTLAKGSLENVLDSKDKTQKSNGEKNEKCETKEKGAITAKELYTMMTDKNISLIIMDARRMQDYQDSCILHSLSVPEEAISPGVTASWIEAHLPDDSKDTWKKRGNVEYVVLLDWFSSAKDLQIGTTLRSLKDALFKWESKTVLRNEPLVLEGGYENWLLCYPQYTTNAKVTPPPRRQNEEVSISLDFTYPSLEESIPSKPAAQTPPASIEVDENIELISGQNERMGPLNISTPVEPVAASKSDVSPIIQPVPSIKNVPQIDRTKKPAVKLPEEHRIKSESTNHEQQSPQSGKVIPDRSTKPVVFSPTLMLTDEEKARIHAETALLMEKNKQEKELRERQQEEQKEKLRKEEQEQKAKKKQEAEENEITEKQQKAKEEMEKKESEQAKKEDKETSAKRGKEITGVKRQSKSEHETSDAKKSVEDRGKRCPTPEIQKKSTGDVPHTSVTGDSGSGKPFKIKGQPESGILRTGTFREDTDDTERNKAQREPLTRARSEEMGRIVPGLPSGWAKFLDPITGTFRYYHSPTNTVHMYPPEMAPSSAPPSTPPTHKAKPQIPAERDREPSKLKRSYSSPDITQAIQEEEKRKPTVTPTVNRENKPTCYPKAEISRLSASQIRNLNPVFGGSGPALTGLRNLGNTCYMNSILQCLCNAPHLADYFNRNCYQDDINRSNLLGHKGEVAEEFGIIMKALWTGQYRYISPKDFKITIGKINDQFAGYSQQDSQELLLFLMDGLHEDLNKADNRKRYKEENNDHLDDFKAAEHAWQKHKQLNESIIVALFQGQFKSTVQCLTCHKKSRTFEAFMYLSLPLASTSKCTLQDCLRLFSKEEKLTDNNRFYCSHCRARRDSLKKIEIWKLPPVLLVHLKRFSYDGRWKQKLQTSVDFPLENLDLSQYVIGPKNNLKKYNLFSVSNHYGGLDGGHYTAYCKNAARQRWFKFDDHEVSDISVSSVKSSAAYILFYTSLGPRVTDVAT
USP10 block: human USP10 deubiquitinase inhibition; purified USP10, Ub-rhodamine fluorescence, 60 min; inhibition, % at 20 µM; 47,000 compounds, 1.1% hits; AID 1645856
Of the large screens only hits and unclear results are named; the others gave an inactive call. Cut-off read from the data, not from the text of the source: active = inhibition above about 30%; inactive = the rest.

Cc1nn(-c2ccccc2)c2[nH]c(=O)c(CNCC3CCCO3)cc12 (stereo not drawn)	none
O=C(c1ccn[nH]1)N1CCCC(c2nccnc2-c2ccc(F)cc2)C1 (stereo not drawn)	none
Cc1nc(SCC(=O)c2ccc(Cl)cc2)c2oc3ccccc3c2n1	none
Cc1ccc(CCNC(=O)c2cc(Nc3ccccc3)nc3ccccc23)cc1	none
CCCCN1C(=O)C2C(C(=O)Nc3ccc(Oc4ccccc4)cc3)C3C=CC2(O3)C1C(=O)NC1CCCCC1 (stereo not drawn)	none
CCCCNC(=O)c1cc2cn(C3CC3)cc2s1	USP8 block 78.3
O=C(Cn1c(=O)c2sccc2n(Cc2ccc([N+](=O)[O-])cc2)c1=O)NCCc1ccccc1	USP10 block 38.5
Fc1ccc(-c2cc3n(c2)CCc2cc4c(cc2-3)OCO4)cc1	USP8 block 47.1
O=C(Nc1cccnc1)C1c2ccccc2C(=O)N(C2CCCC2)C12CCCCC2 (stereo not drawn)	USP8 block 36
O=C(C1CCCN(S(=O)(=O)Cc2ccccc2)C1)N1CCC(Cc2ccccc2)CC1 (stereo not drawn)	none
O=C(CN(c1cc(C(F)(F)F)ccc1Cl)S(=O)(=O)c1ccccc1)NCc1ccco1	USP8 block 32.0
Cc1cccc(Nc2cc(C3CCN(C(=O)c4ccncn4)CC3)ccn2)n1	none
c1ccc(SCCCCN2CCOCC2)cc1	none
COc1ccc(-c2nc(-c3cccc(-c4ccn[nH]4)c3)no2)cc1F	none
COc1ccc(-c2c(-c3ccc(OCCN4CCOCC4)cc3O)n[nH]c2C)cc1OC	USP8 block 54.6
COc1cc2ccccc2cc1C(=O)Nc1ccc2c(c1)NC(=O)C(C)O2 (stereo not drawn)	none
CC(C)Oc1ccc(CNCc2ccc(C(=O)O)s2)cc1	none
Cc1ccc(S(=O)(=O)N2CCC(n3cnc4ccccc4c3=O)CC2)cc1	none
O=C(c1ccc(Cl)cc1)N(c1ccccn1)C1CCCCC1	USP7 block 52, USP8 block 54, USP10 block 71
COc1ccccc1NC(=O)CSC1=NC2(CCCCC2)Nc2ccccc21	USP8 block 84
O=C(CCCCn1c(=O)c2ccccc2n(CC(=O)Nc2ccc3c(c2)OCCO3)c1=O)NCc1ccco1	USP10 block 43.3
Cc1ccc(CC(=O)Nc2ccc(C)cc2-c2n[nH]c(C3CC3)n2)cc1	USP8 block 64, USP10 block 30
O=C(CCCCCn1c(=O)c2sccc2n(CC(=O)c2ccc(F)cc2)c1=O)NCc1ccccc1Cl	USP8 block 44.9
O=C(Nc1ccc(F)cc1)c1c(O)c2cnn(Cc3ccccc3)c2[nH]c1=O	USP8 block 42.0
COc1ccc2c(c1)c(=O)c(S(=O)(=O)c1ccc(F)cc1)cn2Cc1cccc(F)c1	USP10 block 38.6
Cc1ccccc1CNC(=O)c1c(O)c2cnn(Cc3ccccc3)c2[nH]c1=O	none
Cc1nn(-c2ccc(Cl)cc2)c2[nH]c(=O)c(CNCc3ccco3)cc12	USP8 block 44.2
CN(CC(=O)Nc1nc(-c2ccc3c(c2)CCN3C(=O)C2CCCCC2)cs1)C1CCCCC1	none
CC1=CC2N(c3ccccc31)C(C(=O)C(C)(C)C)C(C(=O)c1ccc3c(c1)OCO3)C21C(=O)Nc2ccccc21 (stereo not drawn)	USP8 block 68.3
CCOc1cc(N2CCOCC2)c(OCC)cc1NC(=O)c1cc2c(s1)CCC2	USP8 block 49.6
O=C(Nc1ccc2ccccc2n1)c1ccccc1Cl	none
COc1ccc(CNC(=O)C(C)N2C(=O)CCn3nc(C)cc32)cc1 (stereo not drawn)	none
O=C(c1cccnc1)N1CCC2(CC1)CN(c1ncccn1)c1ccccc12	none
O=C(Nc1cccc(Oc2ccccc2)c1)c1c(F)cccc1F	none
c1ccc2c(c1)N=C(c1ccc3c(c1)OCO3)CCN2	USP8 block 78.5
O=C(CN1CCSc2ccc(S(=O)(=O)N3CCCC3)cc21)NC1CCCC1	none
O=C1c2ccccc2-c2nnc(-c3ccncc3)cc21	USP8 block 95.0
O=C(Nc1cccc(-c2ccc(N3CCCC3)nn2)c1)c1c(F)cccc1F	none
CC(NC(=O)c1cc2c(=O)n(C)ccc2n1C)c1ccccc1 (stereo not drawn)	USP8 block 45.1
CC(=O)N1CCc2ccccc2C1C(=O)NCc1ccc2c(c1)OCO2 (stereo not drawn)	none
COc1ccc(NC(=O)Cn2c(=O)n(CCCCC(=O)NCc3ccco3)c(=O)c3ccccc32)cc1Cl	USP10 block 59.2
Cc1ccc(-c2cnc([C@@H]3COCCN3Cc3nccn3C)[nH]2)cc1	none
O=S(=O)(NCc1ccc2c(c1)CCO2)c1ccccc1	none
CCC(=O)Nc1nc2cc(NC(=O)Nc3ccccc3Cl)ccc2s1	USP8 block 33
COC[C@H]1CCCN1C(=O)CC[C@H]1CNC(=O)[C@@H]2[C@@H](CCN2C(C)C)N1C	USP8 block 41
COc1ccccc1NS(=O)(=O)c1cc(NC(=O)COc2cccc3ccccc23)ccc1N1CCCC1	none
O=C(Nc1cccc([N+](=O)[O-])c1)Nc1ccc2snnc2c1	USP7 block 83.7, UCHL1 block 68.2, USP8 block 95.1, USP10 block 56.0
CCN1CCN(c2ccc(C(=O)O)cc2NS(=O)(=O)c2ccc(C(C)C)cc2)CC1	USP8 block 81.4
COc1ccc(C2C3=C(CC(c4ccco4)CC3=O)Nc3ccccc3N2C(C)=O)cc1 (stereo not drawn)	USP8 block 55.7
CCOc1ccc(NC(=O)CSc2ccc(-c3ccncc3)nn2)cc1	none
CC(=O)N1CCc2cc(S(=O)(=O)NC(Cc3ccccc3)C(=O)Nc3cccc(Cl)c3C)ccc21 (stereo not drawn)	USP8 block 47.3, USP10 block 54.8
CC/C=C\C/C=C\C/C=C\CCCCCCCC(=O)O	USP7 block 41.3, UCHL1 block 34.8, USP8 block 38.7, USP10 block 54.0
COc1ccc(C2CC(=O)N(Cc3ccccc3F)c3ccccc3S2(=O)=O)cc1OC (stereo not drawn)	USP8 block 33
COc1ccc(OC)c(CCNC(=O)CCC2=NS(=O)(=O)c3ccc(C(F)(F)F)cc3N2)c1	USP8 block 58.3
O=C(Nc1ccc(N2CCN(C3CCCCC3)C2=O)nc1)c1ccncc1	none
COc1cccc(-n2c(=O)c(C(=O)NCc3ccccc3)c(O)c3cccnc32)c1	USP8 block 80.1
Cc1cc(C)c(NC(=O)COc2ccc3ccccc3c2Br)c(C)c1	none
O=C(NCc1nc(-c2ccc3c(c2)[nH]c(=O)n3C2CCCC2)no1)c1ccccc1	USP8 block 49
CC(C)(CC(=O)O)CC(=O)N1CCN(C2c3ccccc3-c3ccccc32)CC1	none
